According to PubChem BioAssay:
Unmarked numbers belong to inactive results. No rule for the calls is given here.

Molecular target: Pantothenate synthetase (Mycobacterium tuberculosis (strain ATCC 25618 / H37Rv)) (UniProt P9WIL5)
Test: Coupled enzyme confirmation of inhibitors against recombinant Mtb PanC (AID 375);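 also: 0% = full reaction with vehicle and 100% = no enzyme background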
Conditions: coupled enzyme assay; at 10 µM, active compounds read high

Pantothenate synthetase (Mycobacterium tuberculosis (strain ATCC 25618 / H37Rv)), sequence (P9WIL5 whole entry, looked up): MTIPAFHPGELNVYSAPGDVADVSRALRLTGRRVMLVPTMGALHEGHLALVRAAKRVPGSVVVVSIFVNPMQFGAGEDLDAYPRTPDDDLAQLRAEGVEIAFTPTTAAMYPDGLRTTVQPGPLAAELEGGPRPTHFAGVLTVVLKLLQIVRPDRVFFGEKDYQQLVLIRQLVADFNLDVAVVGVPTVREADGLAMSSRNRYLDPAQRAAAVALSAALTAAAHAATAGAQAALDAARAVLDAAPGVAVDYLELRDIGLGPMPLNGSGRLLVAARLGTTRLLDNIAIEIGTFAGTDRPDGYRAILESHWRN

In order of falling inhibition:
1. CC(C)N(Cc1nc(-c2ccccc2)no1)C(=O)CCCN1C(=O)c2ccccc2C1=O  9%
2. CC(C)COC(=O)C1C2C=CC3(CN(C(C)c4ccc(Br)cc4)C(=O)C13)O2 (configuration not stated)  8%
3. CC(=O)NC1=NC(=O)/C(=C/N2CCCCC2)S1  8%
4. O=c1c2c3c(sc2n2cnnc2n1CCc1ccccc1)CCCC3  5%
5. CC(=O)N1CCN(S(=O)(=O)c2ccc(S(=O)(=O)NC3CC3)cc2)CC1  3%
6. CC(=O)Nc1c(O)n(C)c2ccccc12  2%
7. Cc1ccc(S(=O)(=O)NCCc2ccncc2)cc1  2%
8. O=C(CSc1nnc(Cn2c(=O)sc3ccccc32)n1-c1ccccc1)Nc1nccs1  1%
9. CCOc1cccc2cc(C(=O)N3CCN(C/C=C/c4ccccc4)CC3)c(=O)oc12  0%
10. CC(C)c1nnc(NC(=O)c2cnccn2)s1  0%
11. CC1CCN(c2c(NCc3ccc(C(=O)N4c5ccccc5CC4C)cc3)c(=O)c2=O)CC1 (configuration not stated)  0%
12. CCN(CC)CCNC(=O)c1cc(Cl)c(N)cc1OC  0%
13. CN(CCNS(=O)(=O)c1ccc2c(c1)oc(=O)n2C)Cc1ccccc1  0%
14. CCCCCCC(c1c(C)n(C)n(-c2ccccc2)c1=O)c1c(C)n(C)n(-c2ccccc2)c1=O  0%
15. Cc1nc(/N=C\N(C)C)sc1C(=O)Nc1ccccc1  0%
16. CC(C)CC(=O)Nc1ccccc1-c1nnn(CC(=O)N2CCOCC2)n1  0%
17. CC(=O)OCC(=O)[C@@]1(O)CC[C@H]2[C@@H]3CCC4=CC(=O)C=C[C@]4(C)[C@@]3(Cl)[C@@H](Cl)C[C@@]21C  0%
